Screens deposited in PubChem by Broad Institute.
Only a sample is shown.
aSyn 5UTR act: Activators via SNCA 5'UTR binding, MLPCN | alpha-synuclein 5'UTR reporter, activators screen | activity score, % (tested at 7.5 µM), hits read low | 300,000 tested, 7.1% active; in the data active = activity score below about -60%
* = called active by the depositor.

SMILES	aSyn 5UTR act
O=C(Nc1ccc2c(c1)CCC2)c1cccc(F)c1	-143*
O=C(c1ccccc1)N1CCSc2sccc2C1=O	97
S=C(NCC1CCCO1)Nc1ccc(Cl)cc1Cl (centres undefined)	-87*
Cc1ccc2nc(SC(C)C(=O)N3CCCCC3)[nH]c2c1 (centres undefined)	-81*
COc1cccc(-c2nc(CS(=O)(=O)c3ccccc3)no2)c1	-126*
CCC(Sc1nc2n[nH]c(C)c2c(=N)n1-c1cccc(Cl)c1C)C(=O)N(CC)CC (centres undefined)	51
Cc1cnc(NC(=O)Nc2ccc(Cl)cc2)s1	-187*
O=C(/C(C=Nc1ccc(Br)cc1)=C(/O)c1ccco1)C(F)(F)F	-175*
Cc1ccc(CSCC(=O)Nc2ccccc2C(=O)O)cc1	-94*
CCCCOC(=O)Nc1ccc(C)c(Cl)c1	-164*
O=C(/C=C/Nc1ccccc1)c1ccc(Cl)cc1Cl	-122*
O=C(Nc1cccc2cccnc12)c1ccc(Br)o1	-97*
CC1CCCN(c2ccc([N+](=O)[O-])cc2C(=O)c2ccccc2)C1 (centres undefined)	84
CSc1nc2ncc(-c3ccsc3)c(N)n2n1	-62*
C=CCNC(=S)NC(=O)c1ccc(C)c(Br)c1	-106*
C/C(Cl)=C/CSc1nn2c(=O)c3ccccc3nc2s1	-100*
CC(=O)c1ccc(N/N=C2/CCCNC2=O)cc1	-74*
O=C(COc1ccccc1)Nc1nnc(-c2ccc3c(c2)CCCC3)o1	-95*
CCN(CC)c1ccc(C(=O)OCC(=O)Nc2sccc2C#N)cc1	-176*
CNc1ccccc(-c2ccc3cc4c(cc3n2)OCO4)c1=O	-215*
COc1cccc2sc(N3CCN(C(=O)c4ccc([N+](=O)[O-])o4)CC3)nc12	-110*
CCOC(=O)Cc1csc(/N=C/c2c(O)n(-c3ccc(C)c(C)c3)c(=O)c3ccccc23)n1	105
CCCn1cnc2cc(NCc3ccc(Br)cc3)ccc21	-93*
CC#CC(=O)N1CCC(n2nccc2NC(=O)c2ccc3c(c2)OCO3)CC1	-83*
CCOC(=O)/C(=C\c1ccccc1)NC(=O)c1ccccc1	-105*
SMILES	aSyn 5UTR act
CC(C)c1ccc(OCc2ccc(C(=O)O)o2)cc1	-94*
Cn1c(/C(C#N)=C(\O)c2ccc([N+](=O)[O-])s2)nc2ccccc21	-115*
CC(=O)Nc1ccc2nc3ccccc3nc2c1	-82*
O=C(Nc1ccc(F)c(Cl)c1)c1nsc(Cl)c1Cl	-110*
O=C(Nc1ccc2ccccc2c1)c1cnccn1	-129*
Cc1cc(C)n(-c2nc3c(c(=O)[nH]c(=O)n3C)n2CC(O)COc2ccc(Cl)cc2Cl)n1 (centres undefined)	73
O=c1cc(COc2ccccc2[N+](=O)[O-])nc2sccn12	-83*
Cc1ccc(NC(=O)c2cnccn2)cc1C	-72*
O=C(Nc1nc2ccc(S(=O)(=O)N3CCCC3)cc2s1)C1CCCCC1	72
CC(C)C(NC(=O)OCc1ccccc1)C(=O)OCC(=O)N1CCCCC1 (centres undefined)	-132*
c1ccc(-c2ccc(-n3ccnc3)cc2)cc1	-81*
CC(C)c1ccc(C(=O)N(c2ccccn2)C(C)c2ccco2)cc1 (centres undefined)	-161*
O=C(CN1C(=O)c2ccccc2S1(=O)=O)c1ccc(O)c(O)c1	64
NC(=O)c1cc(Cc2ccccc2)sc1NC(=O)c1ccco1	-215*
Cc1ccc(OCC(=O)Nc2ccc3c(c2)OCO3)c(C)c1	-175*
Cc1ccc(C(=O)N2CCN(S(=O)(=O)c3ccccc3[N+](=O)[O-])C2)cc1	-65*
O=C(NCCc1ccccc1)C1CCN(C(=O)Nc2ccccc2)CC1	-66*
N=c1oc2cc(O)ccc2cc1C(=O)Nc1ccc(Br)cc1	-172*
Cc1cc(C)n2nc(-c3ccccc3)cc2n1	-97*
COc1ccc(/C=C2\SC(=S)N(CCCC(=O)Nc3ccc(O)cc3)C2=O)cc1	78
CCOC(=O)C1(Cc2ccccc2Cl)CCN(C(=O)c2cc(C)on2)CC1	-83*
CCCCN1C(=O)C(=O)N(c2ccccc2)C1=S	-135*
CCOC(=O)c1sc(NC(=O)c2ccc(C)o2)nc1C	-287*
CC(C)c1ccc(/C=C2\SC(=O)N(CC(=O)NCCCn3ccnc3)C2=O)cc1	-110*
O=C(c1cccs1)N(C(=O)c1cccs1)c1ccc(Br)cn1	-144*
SMILES	aSyn 5UTR act
Cc1cccc(/C(N)=N/OC(=O)Cc2cccs2)c1	-141*
Cc1ccc(OCc2cc(C(=O)NCC(C)(C)N3CCOCC3)no2)cc1C	-122*
COCCNc1oc(/C=C/c2ccccc2)nc1C#N	-146*
O=C(Nc1ccccc1)c1ccc(OC(=O)c2ccccc2)cc1	-63*
CN(C)c1ccc(N=Nc2ccccc2C(=O)OCC(=O)N(C)c2ccccc2)cc1	-83*
Cc1ccc(CC(=O)Nc2cccc(C)n2)cc1	-172*
O=c1oc(-c2cccs2)nc2sc3c(c12)CCCCC3	-90*
Oc1ccccc1-c1nnc(-c2ccc(C(F)(F)F)cc2)o1	-126*
CC1CCN(C(=O)Cn2cnc3c(cnn3C(C)(C)C)c2=O)CC1	-85*
Cc1cc(C)n2nc(C(=O)NNC(=O)c3ccc(Cl)cc3)nc2n1	-76*
O=C(NC(=S)Nc1ccccc1[N+](=O)[O-])c1ccccc1Cl	-94*
O=C(/C=C/c1ccccc1)c1ccc2c3c(cccc13)CC2	-87*
COc1ccc(/C=C2/SC(=S)N(CCC(=O)O)C2=O)cc1	98
Cc1ccc(Oc2nnc(-c3ccc(C)cc3)c3ccccc23)cc1	-93*
Cc1cc(/C=C2/NC(=O)N(c3ccccc3)C2=O)c(C)n1C(C)C	-64*
Nc1ccc(Nc2nc(-c3cc4ccccc4oc3=O)cs2)cc1	-200*
CCCCCOc1ccc(CSc2n[nH]c(C)n2)cc1	-171*
CC(=O)Oc1ccc2occ(-c3ccccc3)c2c1	-137*
CSc1nsc(SCC(=O)Nc2nc3ccc(C)cc3s2)n1	-84*
CCCNC(=O)Cn1cnc2sc(C(=O)Nc3ccc4c(c3)OCO4)c(C)c2c1=O	-63*
CC(C)C(=O)Nc1ccc(C(=O)Nc2nnc(C(C)C)s2)cc1	-107*
CC1=CC(c2ccccc2)=Nc2ccc(C)cc2N1	-151*
OCCN(CCO)CC(O)COc1ccc(C23CC4CC(CC(C4)C2)C3)cc1 (centres undefined)	76
O=C(C(Cl)c1ccccc1)N1CCCC1 (centres undefined)	-112*
CCOC(=O)c1ccc(NCc2nc3ccccc3[nH]2)cc1	-149*
SMILES	aSyn 5UTR act
Cc1cc(C(=O)COC(=O)c2ccc(Cl)c(S(N)(=O)=O)c2)c(C)n1CC1CCCO1 (centres undefined)	-104*
O=[N+]([O-])c1nn(-c2ccc3c(c2)OCCO3)n(O)c1=NC1CCCC1	-108*
CCCc1ccc2oc(C(=O)N(C)Cc3cnccn3)c(C)c2c1	-73*
COc1ccccc1Nc1ccc([N+](=O)[O-])cn1	-74*
COCc1cc(C)nc2sc(C(=O)Nc3nccs3)c(N)c12	-121*
Cc1ccc(NC(=O)C(=O)NCc2ccccn2)cc1	-110*
O=C1Nc2ccccc2/C1=N/c1sc2c(c1C(=O)NCCc1ccccc1)CCCC2	-87*
Nc1nnn(CC(=O)N/N=C/C=C/c2ccccc2)n1	-87*
CC1CCc2c(sc(NC(=S)NC(=O)c3ccccc3)c2C#N)C1 (centres undefined)	-74*
C#CCOCCOCCOCCNc1nc(N2CCN(C(=O)CCCCCCCCCCNC(=O)[C@H](CCCCN)n3cc(CCCC(=O)O)nn3)CC2)nc(N2CCN(C(=O)CCCCCCCCCCNC(=O)[C@H](CCCCN)n3cc(CCCC(=O)O)nn3)CC2)n1	-112*
O=C(Nc1cccs1)Nc1ccc(Br)cc1F	-185*
